# Assay results: PubChem BioAssay (EPA / NIEHS)
# Activity calls are given as the source filed them. The calls were made as follows: active = hit-call score of the fitted dose curve at least 0.9, where 1 is the maximum; inactive = score below 0.9.
# Read-out: Pselectin, SELP (gene 6403)
# Test: BSK_4H_Pselectin: BioMAP Diversity Plus: 4H Assay for Pselectin Biomarker Activity (AID 2283026)
# Conditions: primary human endothelial cells (HUVEC); actives raise or lower the signal
# Description: BSK_4H is a cell-based, multiplexed-readout assay that uses umbilical vein endothelium, a human vascular primary cell, with measurements taken at 24 hours after chemical dosing in a 96-well plate.BSK_4H_Pselectin is an assay component measured in the BSK_4H assay. It measures P-Selectin antibody related to regulation of gene expression using ELISA technology.Data from the assay component BSK_4H_Pselectin was analyzed into 1 assay endpoint. This assay endpoint, BSK_4H_Pselectin, was analyzed with bidirectional fitting relative to DMSO as the negative control and baseline of activity. Using a type of binding reporter, gain or loss-of-signal activity can be used to understand changes in the signaling as they relate to the gene SELP. Furthermore, this assay endpoint can be referred to as a primary readout, because this assay has produced multiple assay endpoints where this one serves a signaling function. To generalize the intended target to other relatable targets, this assay endpoint is annotated to the cell adhesion molecules intended target family, where the subfamily is selectins.
# The levels of cell surface (or secreted, indicated by the prefix "s") biomarker endpoints were measured by ELISA. Overt cytotoxicity to cells in confluent adherent cultures (all systems other than the BT system) was assessed by measuring total protein levels using sulforhodamine B (SRB) staining in parallel cultures at the time of biomarker measurements, indicated as SRB endpoints. For proliferation assays for adherent cell types, individual cell types are cultured at sub-confluence and relative cell numbers quantified by SRB staining at time points optimized for each system (48 h: 3C and CASM3C systems; 72 h: BT and HDF3CGF systems; 96 h: SAg system). SRB was performed by staining cells with 0.1% SRB after fixation with 10% TCA and reading wells at 560 nm.Viability and proliferation of PBMC (T cells) was quantified by Alamar Blue reduction for the SAg and BT systems. For PBMC viability (referred to as PBMC Cytotoxicity within the assay endpoint names), cells were plated (75,000/well in a 96-well plate) and then chemical samples added for 1 h before addition of activators, SEB and TSST-1 (20 ng/mL final concentration each). Cells were incubated for 90 h. Then, Alamar Blue (20 uL/well) (Invitrogen, Cat DAL1100) was added for 6 h, and the plates were read with a fluorescence microplate reader at 546/580 nm (excitation/emission). For PBMC proliferation, cells were plated and activated as above but incubated for only 16 h prior to addition of Alamar Blue. Plates were read after 6 h.
SMILES,outcome,AC50
CS(=O)(=O)NC(=O)c1cc(Oc2ccc(C(F)(F)F)cc2Cl)ccc1[N+](=O)[O-],inactive,–
CCC12COCN1COC2,inactive,–
[O-][Cl+]O,inactive,–
CN(C)c1ccc(C(=O)c2ccc(N(C)C)cc2)cc1,inactive,–
Clc1ccc(C(c2ccc(Cl)cc2)C(Cl)(Cl)Cl)cc1,–,14.9 µM (active)
CCN(CC)CCO,inactive,–
OCCCl,inactive,–
CN(C)[C@@H]1C(=O)C(C(N)=O)=C(O)[C@@]2(O)C(=O)C3=C(O)c4c(O)cccc4[C@@](C)(O)[C@H]3C[C@@H]12,inactive,–
C[N+](C)(C)CC1CO1 (stereo not given),inactive,–
CN(C)c1ccccc1,inactive,–
CN(C)C(=O)Nc1ccc(Cl)cc1,inactive,–
c1ccc2c(c1)-c1cccc3cccc-2c13,inactive,–
COP(=S)(OC)SCN1C(=O)c2ccccc2C1=O,inactive,–
C=CCc1ccc2c(c1)OCO2,inactive,–
Nc1ccc([N+](=O)[O-])cc1,inactive,–
CCC(C)c1ccc(O)cc1 (stereo not given),inactive,–
OCCOCCO,inactive,–
Oc1ccc2ccc3cccc4ccc1c2c34,–,31.6 µM (active)
CC(C)COC(=O)c1ccccc1C(=O)OCC(C)C,inactive,–
ClC1=C(Cl)[C@]2(Cl)[C@H]3[C@H]([C@@H]4C=C[C@H]3C4)[C@@]1(Cl)C2(Cl)Cl,–,24.1 µM (active)

SMILES,outcome,AC50
Clc1ccc(C(c2ccc(Cl)cc2)C(Cl)Cl)cc1,–,15.1 µM (active)
Cc1ccc(N)c(N)c1,inactive,–
Brc1ccc(Oc2ccccc2)cc1,inactive,–
[As]#[In],inactive,–
CC(C)(C)OOC(=O)c1ccccc1,inactive,–
C1=Cc2cccc3cccc1c23,inactive,–
Nc1ccc(N=Nc2ccccc2)cc1,inactive,–
CO[C@@H]1[C@H](OC(=O)NC(=O)CCl)CC[C@]2(CO2)[C@H]1[C@@]1(C)O[C@@H]1CC=C(C)C,–,2.09 µM (active)
CC(C)(O)c1cnn2c(-c3ccc(F)c(-c4c(F)cccc4C#N)c3)cnc2n1,–,36.2 µM (active)
Nc1ccc(Cl)cc1N,–,1.11 µM (active)
C[C@]12C=CC3=C4CCC(=O)C=C4CC[C@H]3[C@@H]1CC[C@@H]2O,inactive,–
Cc1ccc(N)cc1,inactive,–
COc1cc(C=O)cc2c1[C@H](COC(N)=O)[C@]1(OC(C)=O)ON2C[C@H]2[C@@H]1N2C(C)=O,–,3.37 µM (active)
O=Cc1ccco1,inactive,–
Cc1cccc(N)c1N,inactive,–
c1ccc2c(c1)oc1ccccc12,inactive,–
O=P(OCCCl)(OCCCl)OCCCl,inactive,–
OCCCBr,inactive,–
CC(C)(C)OOC(C)(C)CCC(C)(C)OOC(C)(C)C,inactive,–
CCOc1cccc(C2(N3CCN(c4ccccc4)CC3)CCC(C)CC2)c1 (stereo not given),inactive,–
